Sampled rows, rich in hits. Any-hit rate of the full collection: about 12%.
Sfp inh: qHTS Assay for Inhibitors of Bacillus subtilis Sfp phosphopantetheinyl transferase (PPTase). AID 1490, 2009. hit rate 3.5% among 310,000. Biochemical Sfp PPTase activity, qHTS. Potency, µM, without a hit: largest response in the series, negative = inhibition, actives largely listed as inhibitors;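 also: the enzyme is Sfp with the accession as filed and its product quenches rhodamine fluorescence; 0% = enzyme reaction without inhibitor and -100% = no enzyme wells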
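Compounds were incubated with enzyme (final 15 nM) for 15 min at room temperature before substrate addition started the reaction. Fluorescence at 525 nm excitation, 598 nm emission was recorded immediately and after 30 minutes.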
JMJD2A Tudor inh: qHTS Assay for Inhibitors of JMJD2A-Tudor Domain; AID 504339, 2011; Potency, µM (doses to about 114 µM), for inactives: at the highest dose activity change, negative = inhibition, most hits filed as inhibitors; hit rate 4.4% among 390,000; AlphaScreen JMJD2A-Tudor / H3K4me3 peptide binding; also: % is scaled to controls: 0 for no effect and ±100 for the full control effect; nearly all actives have a fitted effect of over 50% in size
G9a inh: qHTS Assay for Inhibitors of Histone Lysine Methyltransferase G9a; Histone-lysine N-methyltransferase EHMT2 (Homo sapiens), Q96KQ7; G9a H3K9 monomethylation, AlphaScreen, 2 h; Potency, µM (highest dose often 102 µM), for inactives: top-dose activity, negative = inhibition, hits mostly inhibitors; hit rate 8.8% among 350,000; AID 504332, 2011; also: % is scaled to controls: 0 for no effect and ±100 for the full control effect; nearly all actives have a fitted effect of over 75% in size
Target sequence (Q96KQ7 913-1193 limits assumed): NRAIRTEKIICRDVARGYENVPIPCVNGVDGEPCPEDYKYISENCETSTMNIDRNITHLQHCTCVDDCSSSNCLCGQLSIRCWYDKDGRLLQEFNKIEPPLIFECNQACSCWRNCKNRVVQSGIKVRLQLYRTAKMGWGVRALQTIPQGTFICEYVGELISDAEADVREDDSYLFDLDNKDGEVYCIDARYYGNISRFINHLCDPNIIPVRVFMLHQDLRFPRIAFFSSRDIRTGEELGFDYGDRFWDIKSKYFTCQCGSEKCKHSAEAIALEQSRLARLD
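Enzyme 20 nM + cpd, 15 min RT; add b-H3K9 pep 500 nM / SAM 20 uM; 2 h RT; anti-H3K9me1 Ab 0.5 ug/mL + SA donor / anti-rabbit acceptor beads 20 ug/mL each, 10 min; AlphaScreen read.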
HP1b chromo inh: HTS for Inhibitors of HP1-beta Chromodomain Interactions with Methylated Histone Tails; Chromobox protein homolog 1 (Homo sapiens), P83916; Potency, µM (doses to about 114 µM), for the others: at the top dose activity change, negative = inhibition, hits mostly inhibitors; hit rate 0.56% among 390,000; AlphaScreen HP1-beta / biotin-H3K9me3 peptide binding; AID 540317, 2011; also: nearly all actives have a fitted effect of over 70% in size
Target sequence (P83916 whole entry, looked up): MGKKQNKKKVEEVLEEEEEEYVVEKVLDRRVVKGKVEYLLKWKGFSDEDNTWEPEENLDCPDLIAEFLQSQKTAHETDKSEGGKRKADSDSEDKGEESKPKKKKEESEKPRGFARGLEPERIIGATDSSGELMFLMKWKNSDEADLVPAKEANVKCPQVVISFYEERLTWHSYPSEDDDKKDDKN
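HP1-beta protein (50 nM final) preincubated 30 min at room temperature with biotinylated H3(1-18)K9me3 peptide (50 nM) in PBS pH 7.4, 0.01% Tween-20, then compound added for 30 min. AlphaScreen streptavidin donor/nickel chelate acceptor beads (10 ug/mL final), 30 min dark, luminescence read.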
BAZ2B inh: qHTS Assay for Inhibitors of BAZ2B | Bromodomain adjacent to zinc finger domain protein 2B (Homo sapiens), Q9UIF8 | AlphaScreen BAZ2B-H3K14Ac peptide displacement | Potency, µM (top dose mostly 114 µM), for the others: top-dose activity change, negative = inhibition, actives largely listed as inhibitors | hit rate 4.4% among 360,000; also: % is scaled to controls: 0 for no effect and ±100 for the full control effect; nearly all actives have a fitted effect of over 60% in size
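In this displacement format the biotinylated H3(5-23) peptide acetylated at Lys14 serves as ligand at 50 nM, with BAZ2B at 50 nM in PBS pH 7.4 containing 0.01% Tween-20. Donor and acceptor beads are 10 ug/mL final.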
PLK1 PBD inh: qHTS for Inhibitors of PLK1-PDB (polo-like kinase 1 - polo-box domain): Primary Screen; Serine/threonine-protein kinase PLK1 (Homo sapiens), P53350; Plk1 PBD binding of FITC phosphopeptide, fluorescence polarization; Potency, µM, for inactives: max response, negative = inhibition, usual class: inhibitors; hit rate 2.8% among 360,000; AID 720504, 2013; also: series mostly up to about 57 µM; % is scaled to controls: 0 for no effect and ±100 for the full control effect; nearly all actives have a fitted effect of over 65% in size
* = called active by the depositor; ? = inconclusive; . = not tested or not shown; [ ] = another dose, or the depositor's remark. Calls follow the shape of the dose curve; as a rule, active = well fitted curve in the direction sought with a large enough effect; inconclusive = small, poorly fitted or top-dose-only effect, or another doubt; inactive = no such curve, though single readings can be large; an effect the other way counts as inactive or inconclusive. Potency is read from the fitted curve at half-maximal effect.

SMILES	Sfp inh	JMJD2A Tudor inh	G9a inh	HP1b chromo inh	BAZ2B inh	PLK1 PBD inh
O=C(c1ccco1)[C@@H]1[C@@H]2C(=O)N(c3ccc(Br)cc3)C(=O)[C@@H]2C2c3ccccc3C=CN21 (stereo not given in full)	-26%	?	-2%[2.33 µM]	-21%	?	?
N=C1C=CC=C2C1=NC1(CCCCC1)N2O	8.9µM*	?	?	?	45µM*	-4%
Cc1c(C)n(CC(O)CN(CCO)CCO)c2ccccc12 (stereo not given)	11%	?	-12%[59 µM]	1%	-32%	0%
Cc1ccccc1-c1noc(-c2ccc(NCc3cccnc3)c([N+](=O)[O-])c2)n1	.	0%	17%[59 µM]	41%	-35%	.
CC(C)CN1C(=O)/C(=C/c2c(N3CCc4ccccc4C3)nc3ccccn3c2=O)SC1=S	4%	.	35µM*	.	-38%	.
CN(CCOC(=O)/C=C/c1ccco1)Cc1ccccc1	20µM*	25µM*	14µM*	?	35µM*	?
CNC(=O)c1c(NC(=O)c2ccco2)sc2c1CCC2	-10%	-5%	.	46%	-10%	-4%
CN(CCCNC(=O)c1cn(C)c2ccc(S(=O)(=O)N(C)C)cc2c1=O)c1ccccc1	5%	?	50µM*	-1%	?	-8%
C#CCOCCOCCOCCNc1nc(N2CCN(C(=O)Cn3cc(CCCN=C(N)N)nn3)CC2)nc(N2CCN(C(=O)Cn3cc(CCCN=C(N)N)nn3)CC2)n1	19%	.	25µM*	.	?	.
CCOC(=O)c1[nH]c(C)c(C(=O)OCC)c1C	-6%	-28%	-23%	16%	-29%	-5%
C[C@@H](CCc1ccccc1)NC[C@H](O)c1ccc(O)c(C(N)=O)c1	16%	.	-6%[12.7 µM]	.	.	.
FC(F)(F)c1ccc2c(c1)C1C=CCC1C(c1ccncc1)N2 (stereo not given)	-7%	?	?	-8%	45µM*	-25%
COc1cccc(/C=N/NC(=O)c2ccc(COc3ccc(Cl)cc3Cl)o2)c1	0.79µM*	-13%	43%	40%	-9%	-5%
CCOC(=O)c1c(NC(=S)NNS(=O)(=O)c2ccc(Br)cc2)sc2c1CCCCC2	-2%	-27%	.	0%	-4%	27µM*
CC1(C)CN(O)CCN1O	-13%	-17%	20µM*	20%	-28%	-6%
O=C1CC(=C2c3ccccc3-c3ccccc32)C(=O)N1CCCCN1CCN(c2ccccc2)CC1	-1%	?	7.9µM*	-7%	?	-9%
CCOC(=O)N(C)OC(=O)Nc1ccc(Cl)c(Cl)c1	11%	-15%	?	?	.	2.1µM*
C=CCNCCCCOc1cccc(Br)c1	45µM*	0.71µM*	.	?	32µM*	-15%
Cc1[nH]n(C(N)=S)c(=O)c1N=Nc1ccc2ccccc2c1	11%	45µM*	32µM*	?	25µM*	-1%
CCOc1cc(C(=O)Nc2ccc3oc(-c4ccc(CC)cc4)nc3c2)cc(OCC)c1OCC	.	-9%	-31%[59 µM]	21%	-12%	.
COc1ccc(Cl)cc1NC(=O)Cn1c(=O)c(-c2ccccc2NC(C)=O)nc2ccccc21	.	-1%	-30%[59 µM]	57%	?	.
CC1CCc2c(sc(/N=C/c3ccco3)c2C(N)=O)C1 (stereo not given)	-23%	0%	?	24%	-23%	1%
Cn1c(SCc2ccc(Br)cc2)nc2c([nH]c3ccccc32)c1=O	.	-7%	0%[59 µM]	11%[57 µM]	3%	.
CC(=Nc1ccccc1O)c1sc2ccccc2c1O	-6%	?	?	8%	?	11%
CCOc1ccc2nc(N3CCCC(C(=O)NCCc4ccc(OCC)c(OCC)c4)C3)sc2c1 (stereo not given)	.	-5%	4%[59 µM]	37%	-13%	.
SMILES	Sfp inh	JMJD2A Tudor inh	G9a inh	HP1b chromo inh	BAZ2B inh	PLK1 PBD inh
CCC(C)c1ccc(NC(=S)N2CCN(S(C)(=O)=O)CC2)cc1 (stereo not given)	14%	-6%	80%	24%	0%	5%
COC(=O)C(Cc1ccc(O)cc1)NC(=O)CCc1nc2ccccc2s1 (stereo not given)	-4%	-10%	40µM*	0%	-38%	-16%
CC(C)OC(=O)c1cn(Cc2c(F)cccc2F)c2sc(-c3ccc(NC(=O)C(C)C)cc3)c(CN(C)Cc3ccccc3)c2c1=O	-4%	.	.	.	.	.
O=S(=O)(c1ccccc1)N1CCC[C@@]2(CCN(Cc3nccs3)C2)C1	2%	.	-2%[12.7 µM]	.	.	.
N#Cc1c(Nc2ccc(Cl)cc2)s[nH]c1=O	50µM*	79µM*	.	-5%	-5%	?
COc1ccc(CC(=O)Nc2nccs2)cc1S(=O)(=O)N1CCOCC1	.	-2%	.	17%	.	0%
Cc1ccn2c(c1)nc(=O)c1cc(S(=O)(=O)N3CCOCC3)ccc12	9%	-21%	3%[59 µM]	22%	-3%	?
Cc1cccc(NC(=O)CN(C)S(=O)(=O)c2ccc3c(c2)c(=O)n(C)c(=O)n3C)c1	.	-12%	5%[59 µM]	22%	-3%	.
Cc1ccc(NC(=O)C2Cc3ccccc3C(=O)O2)cc1 (stereo not given)	11%	-6%	-3%	14%	1%	1%
O=C(COc1ccccc1)NNC(=S)NC(=O)c1ccc(Cl)cc1Cl	50µM*	-22%	1.4µM*	0%	-2%	-22%
O=C(CN1CCCc2ccccc21)N1CCc2ccccc21	5%	-14%	?	31%	?	5%
CCn1c(COc2ccc3c(c2)OCO3)nnc1SCC(=O)c1ccc(Cl)cc1	3%	-10%	50µM*	18%	-1%	-9%
COc1ccccc1/C=C/C=N/n1c(-c2cc(C)[nH]n2)n[nH]c1=S	-21%	7.9µM*	1.6µM*	-30%	?	-16%
COc1cc(Br)c(C(=O)c2nccc3cc(OC)c(OC)cc23)cc1OC	6%	45µM*	-19%	2%	?	6µM*
CCC1CCCCN1C(=O)COC(=O)CN(C)S(=O)(=O)c1ccc(NC(C)=O)cc1 (stereo not given)	.	-10%	5%	17%	13%	-12%
COc1cc(NS(=O)(=O)c2cc3c(cc2C)N(C)CCO3)cc(OC)c1OC	.	-13%	-13%[59 µM]	10%	-29%	.
O=C(CCc1nnc2ccc(N3CCC4(CC3)OCCO4)nn12)Nc1ccc(F)cc1	15%	?	-2%[59 µM]	17%	-4%	13µM*
COc1ccccc1N1CCN(S(=O)(=O)c2ccc3c(c2)NC(=O)C(C)S3)CC1 (stereo not given)	1%	-22%	77%	23%	-18%	-2%
Cc1ccc(NC(=O)N2CCC(N3CCN(Cc4ccccc4)C(=O)C3=O)CC2)cc1Cl	.	-19%	-2%[59 µM]	24%	2%	.
